Results as given in PubChem BioAssay (NCI).
The panel holds about 79,000 compounds, 15% with a hit somewhere; the sample as a whole holds those more often. Values without a mark were called inactive. Cut-off read from the data, not from the text of the source: active = growth inhibition above about 70%; inactive = the rest.

Experiment: NCI Yeast Anticancer Drug Screen. Data for the sgs1 mgt1 strain (AID 161);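 note: 0% = growth of cultures given vehicle only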
Details: S. cerevisiae sgs1 mgt1 strain, at 50.0 µM, active compounds read high
How it was run: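 Test agents were incubated with a DNA-repair-mutant yeast strain. Growth was then read and compared against vehicle-treated controls.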
Work on FC(F)(F)c1ccc(C2ON=C(c3ccccc3)N2C23CC4CC(CC(C4)C2)C3)cc1 (configuration not stated) yielded a growth inhibition of 25.1%.
With Fc1ccc(NC(=S)NCCN2CCCC2)cc1 the growth inhibition was 8.1%.
C/C=C/C(=O)N(CC)CC showed a growth inhibition of 3.75%.
In the case of CC1CC[N-]C(N)N1.CC1CC[N-]C(N)N1.[Cl][Pd][Cl] (configuration not stated), the growth inhibition is reported as 6.75%.
NNC(=O)NN1C(=O)c2cc(S(=O)(=O)O)cc3c(N)c(S(=O)(=O)O)cc(c23)C1=O showed a growth inhibition of 14.6%.
O=c1[nH]cc(CNC2CCCCC2)c(=O)[nH]1 showed a growth inhibition of 7.65%.
Work on CCOC(Nc1ccccc1[N+](=O)[O-])C(=O)c1ccccc1 (configuration not stated) yielded a growth inhibition of 1.35%.
For O=S(=O)(O)SCCCNCCCCCCCCNCCCSS(=O)(=O)O, the growth inhibition was -1.6%.
COc1ccc2c(c1)C=C(C(C)(C)C)NS2(=O)=O showed a growth inhibition of 2%.
In the case of CCN(CC)c1ccc(/C=N\NC(=S)N/N=C/c2ccc(N(CC)CC)cc2)cc1, the growth inhibition is reported as 7.9%.
CCCCCCCCCCCCCCCC(=O)N(CCCCCCCCCCC(=O)O)CC(O)C(O)C(OC1OC(CO)C(O)C(O)C1O)C(O)CO (configuration not stated) gave a growth inhibition of 10.2%.
Work on CCOC(=O)c1cnc(SC)nc1Nc1ccc(Cl)cc1 yielded a growth inhibition of -6.55%.
CCCCCCCCSC1=NS(=O)(=O)c2ccccc21 gave a growth inhibition of 44.5%.
In the case of Cc1nc(C)c(C(=O)NNC(=O)Cc2ccccc2)cc1C(=O)NNC(=O)Cc1ccccc1, the growth inhibition is reported as -0.9%.
O=C(C(c1ccccc1)C(C(=O)N(Cc1ccccc1)Cc1ccccc1)c1ccccc1)N(Cc1ccccc1)Cc1ccccc1 (configuration not stated) showed a growth inhibition of -18.9%.
CCCC(CCC)(C(=O)OCC)C(=O)OCC gave a growth inhibition of -1.3%.
CCCCOC(=O)c1ccc(OC(=O)Nc2ccccc2)cc1 showed a growth inhibition of 11.4%.
Compound O=C(NC12CC3CC(CC(C3)C1)C2)C(=O)c1c[nH]c2ccc(Br)cc12 has a growth inhibition of -14.1%.
With O=C1C(=Cc2ccc(Cl)c(Cl)c2)C([O-])=C([P+](c2ccccc2)(c2ccccc2)c2ccccc2)C([O-])=C1[P+](c1ccccc1)(c1ccccc1)c1ccccc1 the growth inhibition was -7.05%.
N#C/C(=N/Nc1nc[nH]c1C(N)=O)C(=O)Nc1ccccc1 gave a growth inhibition of 16.6%.
CCOC(=O)C(C(=O)OCC)C(=O)c1cc(OC)c(OC)c(OC)c1 gave a growth inhibition of -1.35%.
With Cc1cc(C(N)=O)c(C(N)=O)c(Cl)n1 the growth inhibition was -3.2%.
O=C(/C(N=Nc1ccccc1)=C(\O)c1ccccc1)c1ccccc1 gave a growth inhibition of 2.45%.
CN(C)CCSSCCN(C)C showed a growth inhibition of -13.6%.
For CCCCOC(=O)C1CC2OC2CC1C(=O)OCCOCCOC(=O)C1CC2OC2CC1C(=O)OCCCC (configuration not stated), the growth inhibition was -14.4%.
Compound c1cc2[nH]snc2c2cncc12 has a growth inhibition of 0.25%.
COCCN(CCOC)C1C2=C(CCCC2)OS(=O)(=O)C1c1ccccc1 (configuration not stated) gave a growth inhibition of 6.45%.
